Test results from PubChem BioAssay AID1626 (SRMLSC, 2009).
In all, about 220,000 compounds went through this assay and about 2,000 (0.91%) were called active. Inconclusive results (about 2%) are left out. No stated cut-off is given here; in the data, inconclusive means inhibition above about 80% without an active follow-up result; inactive means below that; test concentration not stated here. A selection follows. Results with a measured potency or affinity are listed apart.

Assay: M. tuberculosis H37Rv growth inhibitors, H37Rv strain (AID 1626);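 further: bacteria incubated seven days before Alamar blue readout; 0% = bacteria only wells and 100% = bacteria with antibiotic wells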
Conditions: active compounds read high, concentration not given here

Row | Compound | inhibition
1 | COC(=O)[C@@H]1C[C@H]1[C@@H](NS(=O)(=O)c1ccccc1)c1ccccc1 | -5.22% (inactive)
2 | C/C(=N\N=C(/N)SC1CC(=O)N(c2ccccc2)C1=O)c1cccs1 (configuration not stated) | 3.4% (inactive)
3 | C/C(=N\N=C(/N)SC1CC(=O)N(c2ccc(Cl)cc2)C1=O)c1cccs1 (configuration not stated) | 64.5% (inactive)
4 | CC(O)/C=C/c1ccc2ccccc2n1 (configuration not stated) | 10.2% (inactive)
5 | CN(C(=O)COC(=O)/C=C/c1ccc2ccccc2n1)C1CCS(=O)(=O)C1 (configuration not stated) | 14.9% (inactive)
6 | COC(=O)CNC(=O)COC(=O)/C=C/c1ccc2ccccc2n1 | 61.8% (inactive)
7 | O=C(O)/C=C/c1ccc2ccccc2n1 | -1.78% (inactive)
8 | COc1cc(NC(=O)C2CC(=O)NC3=C2C(=O)CCC3)cc(OC)c1 (configuration not stated) | -7.6% (inactive)
9 | CC(=O)O[C@]1(c2ccccc2)CCN(C)[C@H]2CCCC[C@@H]21 | -5.42% (inactive)
10 | Cc1ccc(Cn2nnc3c(=O)n(CC(=O)c4ccccc4)cnc32)cc1 | 4.84% (inactive)
11 | CC(=O)N1C(=O)N(C)C2C1N(C)C(=O)N2C(C)=O (configuration not stated) | -8.79% (inactive)
12 | C=CCOC(=O)C1=C(C)NC(=S)C(C#N)(CC=C)C1c1ccccc1Cl (configuration not stated) | -0.05% (inactive)
13 | Cc1ccc(S(=O)(=O)/N=C(\N)Nc2nc(C)c3ccccc3n2)cc1 | 9.4% (inactive)
14 | Cc1ccc2c(C)nc(N/C(N)=N/S(=O)(=O)c3ccc([N+](=O)[O-])cc3)nc2c1 | 13% (inactive)
15 | CCCOc1ccc(N2C(=O)CC(SC(=N)N3N=C(c4ccccc4)CC3c3ccccc3)C2=O)cc1 (configuration not stated) | 75.6% (inactive)
16 | CCN(CC)S(=O)(=O)c1ccc(NC(=O)C(C)N(c2ccccc2)S(C)(=O)=O)cc1 (configuration not stated) | -1.18% (inactive)
17 | COc1ccc(-c2nnc(SCC(=O)NCC3CCCO3)n2C)cc1 (configuration not stated) | -4.37% (inactive)
18 | Cc1cccc(-c2nsc(SCC(=O)Nc3cc(C)on3)n2)c1 | 70.6% (inactive)
19 | CCc1ccc2nc(-c3cccc(C)c3)nc(SCC(=O)NCC3CCCO3)c2c1 (configuration not stated) | -13% (inactive)

Row | Compound | inhibition
20 | COc1ccc(-c2nnc3ccc(SCC(=O)NCC4CCCO4)nn23)cc1 (configuration not stated) | -3.46% (inactive)
21 | Cc1cc(NS(=O)(=O)c2ccccc2)n(-c2ccccc2)n1 | -2.44% (inactive)
22 | CCC(=O)N1CCc2cc(S(=O)(=O)NCCC(=O)N3CCN(c4ccccn4)CC3)ccc21 | -5.78% (inactive)
23 | COc1cc(/C=N/NC(=O)COc2ccccc2[N+](=O)[O-])ccc1OC(=O)c1ccco1 | 4.21% (inactive)
24 | Cn1ccnc1SCC(=O)Nc1ccc(Oc2ccccc2)cc1 | 3.6% (inactive)
25 | CCCN1CCN(CCCNC(=O)C2CCN(c3nnc(-n4cccc4)s3)CC2)CC1 | -6.41% (inactive)
26 | NC(=O)CSc1nc(-c2ccccc2Cl)ns1 | -12.5% (inactive)
27 | O=C(CSc1nc(-c2ccccc2Cl)ns1)NCc1ccco1 | 24.3% (inactive)
28 | COc1ccc(-n2c(C)cc(SC)c(C(C)=O)c2=S)cc1 | 1.47% (inactive)
29 | CC(Sc1nncn1C)C(=O)Nc1ccc(Cl)cn1 (configuration not stated) | 4.99% (inactive)
30 | CC(Sc1nnnn1-c1ccccc1)C(=O)Nc1ccc(Cl)cn1 (configuration not stated) | -7.65% (inactive)
31 | Cc1nn(-c2ccccc2)c2c1C(c1ccc([N+](=O)[O-])cc1)C(C#N)=C(N)O2 (configuration not stated) | -9.83% (inactive)
32 | COc1cccc(C2c3c(C)nn(-c4ccc([N+](=O)[O-])cc4)c3N=C3C(=O)Nc4ccccc4N32)c1 (configuration not stated) | 72.8% (inactive)
33 | Cc1nn(-c2ccccc2)c2c1C(c1ccc(Cl)cc1)N(c1ccccc1)C(=O)N2 (configuration not stated) | 63.4% (inactive)
34 | Cc1nn(-c2ccc([N+](=O)[O-])cc2)c2c1C(c1cccc(Br)c1)N1C(=N2)C(=O)Nc2ccccc21 (configuration not stated) | 73% (inactive)
35 | Cc1c(NC(=O)C(C)OC(=O)COc2cccc3c2OC(C)(C)C3)c(=O)n(-c2ccccc2)n1C (configuration not stated) | 0.88% (inactive)
36 | COCCNC(=O)COC(=O)c1ccc(OCC(=O)Nc2ccccc2OC)c(OC)c1 | 2.52% (inactive)
37 | CCC1(C)CC(C(N)=S)CCO1 (configuration not stated) | 7.13% (inactive)
38 | CCOC(=O)c1ccc(CSc2nnc(C)n2N)o1 | 1.16% (inactive)

Row | Compound | inhibition
39 | NC(=O)C[C@H]1NC(=O)[C@H](CCC(=O)O)NC(=O)c2cc([N+](=O)[O-])cc(I)c2NCCC[C@@H](C(N)=O)NC1=O | 3.24% (inactive)
40 | COc1ccc(Nc2ccnc3ccccc23)cc1 | 9.05% (inactive)
41 | c1ccc(CCNc2ncnc3ccccc23)cc1 | -6.97% (inactive)
42 | c1ccc2cc3c(NCCN4CCOCC4)ccnc3cc2c1 | 3.77% (inactive)
43 | Oc1ccc(Nc2ccnc3cc(Cl)ccc23)cc1 | -0.59% (inactive)
44 | Cc1c(C(=O)NCc2ccccc2Cl)oc2c1C(=O)CCC2 | -3.25% (inactive)
45 | CCCCn1nc2cc(C(=O)NCc3cc(C(F)(F)F)cc(C(F)(F)F)c3)ccc2c1OC | -4.51% (inactive)
46 | O=C(NC1CCCCC1)c1ccc(Cn2cc(Cl)cn2)cc1 | 0.85% (inactive)
47 | CCCSc1ccc(C(=O)Nc2ccc(F)cc2F)cn1 | 72.4% (inactive)
48 | CC(=O)Nc1ccc(NC(=O)c2ccc(Cl)nc2)cc1 | 3.97% (inactive)
49 | N=C1/C(=C/c2cccn2-c2ccc([N+](=O)[O-])cc2)C(=O)N=C2SC=CN12 | -5.89% (inactive)
50 | N=C1/C(=C/c2cccn2-c2cccc([N+](=O)[O-])c2)C(=O)N=C2SC=CN12 | -11.3% (inactive)
51 | Cc1ccc2cc(CN(CC3CCCO3)C(=O)C(C)C)c(=O)[nH]c2c1 (configuration not stated) | -3.77% (inactive)
52 | CCCCCCCCCCCCCCCC[n+]1cccc(C(=O)N(CC)CC)c1 | 5.29% (inactive)
53 | C=C(C)Cn1c(=O)c(NC(=O)c2ccccc2)c2n(c1=S)CCC2 | -3.38% (inactive)
54 | O=C(NCCCN1CCOCC1)c1cccnc1SCc1ccccc1Cl | -2.04% (inactive)
55 | CCN(CC)CCN(Cc1cc2ccc(C)c(C)c2[nH]c1=O)C(=S)NCc1ccco1 | -6.4% (inactive)
56 | O=[N+]([O-])c1ccc(COc2ccc(-c3[nH]ncc3-c3ccccc3)c(O)c2)cc1 | 11.9% (inactive)
57 | COc1ccc(-c2cn[nH]c2-c2ccc(OCc3ccc([N+](=O)[O-])cc3)cc2O)cc1 | 9.69% (inactive)
